Assay results taken from PubChem BioAssay (NCI).
Compounds without any hit were thinned out: in the full panel of roughly 79,000, 15% have a hit. Calls of active or inactive are those of the source. Cut-off read from the data, not from the text of the source: active = growth inhibition above about 70%; inactive = the rest.

Key:
[1] = NCI Yeast Anticancer Drug Screen. Data for the wt1 strain (AID 149);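 note: 0% = growth of vehicle-treated wt1 cultures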; conditions: S. cerevisiae wt1 strain (SPY 50644) growth inhibition, stronger effect = higher value
Outline: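 Compounds are added to wt1 yeast cultures. Growth is then measured. Inhibition is expressed relative to vehicle-treated controls.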

[2] = NCI Yeast Anticancer Drug Screen. Data for the rad50EPP+ strain (AID 151);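 note: 0% = growth of vehicle-treated control cultures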; conditions: S. cerevisiae rad50 mutant strain, stronger effect = higher value
Outline: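 Yeast strain carrying rad50 alteration (rad50EPP+) exposed to compounds; growth inhibition measured relative to vehicle-treated controls.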

[3] = NCI Yeast Anticancer Drug Screen. Data for the mgt1 strain (AID 153); conditions: S. cerevisiae mgt1 mutant growth inhibition, stronger effect = higher value
Outline: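 Yeast mgt1 strain (DNA repair/cell-cycle alteration panel) exposed to compounds; growth inhibition measured relative to vehicle-treated controls.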

[4] = NCI Yeast Anticancer Drug Screen. Data for the rad50 strain (AID 155);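 note: 0% = growth of vehicle-only cultures of the same strain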; conditions: S. cerevisiae rad50 strain growth inhibition, stronger effect = higher value
Outline: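 Inhibition values express reduced yeast growth in compound-treated cultures relative to vehicle-treated controls.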

[5] = NCI Yeast Anticancer Drug Screen. Data for the mec2-1 strain (AID 157); conditions: S. cerevisiae mec2-1 strain, stronger effect = higher value
Outline: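 mec2-1 yeast strain, carrying an alteration in DNA damage repair or cell cycle control, was exposed to compounds; growth inhibition was measured relative to vehicle-treated controls.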

[6] = NCI Yeast Anticancer Drug Screen. Data for the rad14 strain (AID 159);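 note: 0% = growth of vehicle-treated control cultures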; conditions: S. cerevisiae rad14 strain growth inhibition, stronger effect = higher value
Outline: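 A mutant yeast strain defective in DNA damage repair is treated with compound; inhibition of its growth is scored against untreated, vehicle-exposed cultures.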

[7] = NCI Yeast Anticancer Drug Screen. Data for the sgs1 mgt1 strain (AID 161);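 note: 0% = growth of cultures given vehicle only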; conditions: S. cerevisiae sgs1 mgt1 strain, stronger effect = higher value
Outline: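 Percent growth inhibition was derived by comparing compound-exposed mutant yeast with vehicle-exposed cultures. The strain carries alterations in DNA damage repair.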

[8] = NCI Yeast Anticancer Drug Screen. Data for the cln2 rad14 strain (AID 165);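 note: 0% = growth equal to vehicle treated cultures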; conditions: S. cerevisiae cln2 rad14 strain, stronger effect = higher value
Outline: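 Yeast carrying cln2 and rad14 alterations (cell cycle control and DNA damage repair) were exposed to compounds. Growth inhibition was measured against vehicle-treated controls.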

[9] = NCI Yeast Anticancer Drug Screen. Data for the bub3 strain (AID 167); conditions: S. cerevisiae bub3 mutant strain, stronger effect = higher value
Outline: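 Steps: expose the mutant yeast strain to compound; grow alongside vehicle-treated cultures; measure growth; express inhibition against the vehicle cultures.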

[10] = NCI Yeast Anticancer Drug Screen. Data for the wt2 strain (AID 169);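 note: 0% = growth of vehicle-treated yeast cultures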; conditions: S. cerevisiae wt2 strain growth inhibition, stronger effect = higher value
Outline: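 Yeast cells were exposed to test compounds, and growth inhibition was measured relative to vehicle-treated controls.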

[11] = NCI Yeast Anticancer Drug Screen. Data for the mlh1 strain (AID 171);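 note: 0% = growth of vehicle-treated control cultures of the same strain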; conditions: S. cerevisiae mlh1 strain growth inhibition, stronger effect = higher value
Outline: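 Yeast carrying a defined genetic alteration in DNA damage repair or cell cycle control were exposed to test compounds. Growth inhibition was measured relative to vehicle-treated controls.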

[12] = NCI Yeast Anticancer Drug Screen. Data for the sgs1 strain (AID 173);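 note: 0% = growth of vehicle-only control cultures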; conditions: S. cerevisiae sgs1 mutant, stronger effect = higher value
Outline: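 Yeast mutant strains carrying defined defects in DNA damage repair or cell cycle control were exposed to test compounds. Growth inhibition was scored against vehicle-treated controls.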

[13] = NCI Yeast Anticancer Drug Screen. Data for the mlh1 rad18 strain (AID 175); conditions: S. cerevisiae mlh1 rad18 strain growth inhibition, stronger effect = higher value
Outline: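 Growth inhibition of the yeast strain was measured after compound exposure and expressed relative to vehicle-treated controls. The strain carries defined defects in DNA damage repair.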

[14] = NCI Yeast Anticancer Drug Screen. Data for the rad18 strain (AID 177); conditions: S. cerevisiae rad18 mutant growth inhibition, stronger effect = higher value
Outline: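 Yeast carrying a defined DNA damage repair alteration were exposed to compounds. Growth inhibition was expressed relative to vehicle-treated controls.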

[15] = NCI Yeast Anticancer Drug Screen. Data for the rad52 strain (AID 147);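 note: 0% = growth of vehicle-treated control cultures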; conditions: S. cerevisiae rad52 mutant growth inhibition, stronger effect = higher value
Outline: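 Yeast strain carrying a DNA damage repair alteration was exposed to test compounds. Growth inhibition was measured relative to vehicle-treated controls.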

[16] = NCI Yeast Anticancer Drug Screen. Data for the CLN2oe strain (AID 163);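 note: 0% = growth of vehicle-only control cultures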; conditions: S. cerevisiae CLN2oe strain, stronger effect = higher value
Outline: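 Yeast cells carrying a defined cell-cycle control alteration were exposed to test compounds. Growth inhibition was scored against vehicle-treated control cultures.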

[17] = at 5.0 µM (retest, dose inferred, filed as 0.5)
[18] = at 50.0 µM (retest, dose inferred, filed as 5.0)

Measured: growth inhibition

Oc1cccc2nc3ccccc3nc12
inactive: [1]; at 1.2 µM -55% | [1]; at 3.7 µM -46% | [1]; at 11.0 µM -30% | [1]; at 33.0 µM 1% | [2]; at 1.2 µM -47% | [2]; at 3.7 µM -31% | [2]; at 11.0 µM 6% | [2]; at 33.0 µM 63% | [3]; at 1.2 µM -22% | [3]; at 3.7 µM -14% | [3]; at 11.0 µM 6% | [3]; at 33.0 µM 20% | [4]; at 1.2 µM -4% | [4]; at 3.7 µM -8% | [4]; [17] -14% | [4]; at 11.0 µM 5% | [4]; at 33.0 µM 54% | [4]; at 50.0 µM 65.4% | [5]; at 1.2 µM -48% | [5]; at 3.7 µM -44% | [5]; [17] 9% | [5]; at 11.0 µM -33% | [5]; at 33.0 µM 24% | [5]; [18] 47% | [5]; at 50.0 µM 68.5% | [6]; at 1.2 µM -31% | [6]; at 3.7 µM -32% | [6]; at 11.0 µM -27% | [6]; at 33.0 µM 19% | [7]; [17] -4% | [7]; [18] 29% | [7]; at 50.0 µM 21% | [8]; [17] 1% | [8]; [18] 13% | [8]; at 50.0 µM 35.4% | [9]; at 1.2 µM -31% | [9]; at 3.7 µM -28% | [9]; [17] -3% | [9]; at 11.0 µM -16% | [9]; at 33.0 µM -4% | [9]; [18] 35% | [9]; at 50.0 µM 47.2% | [10]; at 1.2 µM -48% | [10]; at 3.7 µM -44% | [10]; at 11.0 µM -39% | [10]; at 33.0 µM -9% | [11]; at 1.2 µM -58% | [11]; at 3.7 µM -33% | [11]; at 11.0 µM -27% | [11]; at 33.0 µM 12% | [12]; at 1.2 µM -43% | [12]; at 3.7 µM -44% | [12]; at 11.0 µM -41% | [12]; at 33.0 µM -18% | [13]; [17] -41% | [13]; [18] 58% | [13]; at 50.0 µM 64.5% | [14]; at 1.2 µM -29% | [14]; at 3.7 µM -26% | [14]; at 11.0 µM -14% | [14]; at 33.0 µM 27%
active: [1]; at 100.0 µM 88% | [2]; at 100.0 µM 96% | [3]; at 100.0 µM 91% | [4]; [18] 73% | [4]; at 100.0 µM 95% | [5]; at 100.0 µM 94% | [6]; at 100.0 µM 92% | [9]; at 100.0 µM 94% | [10]; at 100.0 µM 75% | [11]; at 100.0 µM 92% | [12]; at 100.0 µM 86% | [14]; at 100.0 µM 93%

CNC(=O)OCC1C2=C(C(=O)C(C)=C(N)C2=O)N2CC3C(N3C)C12OC (stereo unspecified)
inactive: [15]; at 1.2 µM 8% | [15]; at 3.7 µM 50% | [15]; at 11.0 µM 52% | [15]; at 33.0 µM 49% | [2]; at 1.2 µM 0% | [2]; at 3.7 µM 10% | [2]; at 11.0 µM 22% | [2]; at 33.0 µM 30% | [2]; at 100.0 µM 41% | [4]; at 1.2 µM -12% | [4]; at 3.7 µM 6% | [4]; [17] 37% | [4]; at 11.0 µM 15% | [4]; at 33.0 µM 22% | [4]; [18] 63% | [4]; at 50.0 µM 51.6% | [4]; at 100.0 µM 52% | [5]; at 1.2 µM -14% | [5]; at 3.7 µM 2% | [5]; [17] 20% | [5]; at 11.0 µM -1% | [5]; at 33.0 µM 16% | [5]; [18] 61% | [5]; at 50.0 µM 55% | [5]; at 100.0 µM 49% | [6]; at 1.2 µM -18% | [6]; at 3.7 µM -9% | [6]; at 11.0 µM 0% | [6]; at 33.0 µM 14% | [6]; at 100.0 µM 46% | [7]; [17] 30% | [7]; [18] 64% | [7]; at 50.0 µM 42.1% | [16]; at 1.2 µM 20% | [16]; at 3.7 µM 22% | [16]; at 11.0 µM 17% | [16]; at 33.0 µM 35% | [16]; at 100.0 µM 37% | [8]; [17] 10% | [8]; [18] 44% | [8]; at 50.0 µM 43.1% | [9]; at 1.2 µM 1% | [9]; at 3.7 µM -4% | [9]; [17] 20% | [9]; at 11.0 µM -5% | [9]; at 33.0 µM 9% | [9]; [18] 43% | [9]; at 50.0 µM 29.4% | [9]; at 100.0 µM 23% | [10]; at 1.2 µM -33% | [10]; at 3.7 µM -40% | [10]; at 11.0 µM -39% | [10]; at 33.0 µM -5% | [10]; at 100.0 µM 21% | [11]; at 1.2 µM -17% | [11]; at 3.7 µM -4% | [11]; at 11.0 µM -6% | [11]; at 33.0 µM 14% | [11]; at 100.0 µM 39% | [13]; [17] 63% | [13]; at 50.0 µM 67.4% | [14]; at 1.2 µM 12% | [14]; at 3.7 µM 13% | [14]; at 11.0 µM 39%
active: [15]; at 100.0 µM 72% | [13]; [18] 92% | [14]; at 33.0 µM 73% | [14]; at 100.0 µM 86%
